The source of these data is PubChem BioAssay (Tox21).

Test [1] in a line: qHTS assay to identify small molecule agonists of the hypoxia (HIF-1) signaling pathway (AID 1224846; active = well fitted activation curve with a large enough effect in the signal ratio in the repeat runs, not every such curve was filed as active; the % refers to the signal ratio). In outline: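 Cell line: CellSensor HRE-bla ME-180; 2,000 cells/well; 0.5% dialyzed FBS; 5 h preincubation; DMSO compound pin transfer; 17 h, 37C, 5% CO2; CCF4-AM added; bla FRET signal scored for activation.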
On the technique in general: Quantitative high-throughput screening tests each substance at several concentrations.

The nature of test [2]: qHTS assay to identify small molecule agonists of H2AX - cell viability counter screen (AID 1224847; calls by dose curve; note: nearly all actives have a fitted effect of over 30% in size; note: potency is the fitted concentration of half-maximal effect). In outline: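 Counter-screen for viability: CellTiter-Glo ATP luminescence read after 3 h compound treatment (15-point titration, 0.76% DMSO final) of CHO-K1 cells at 37C, with 30 min room-temperature reagent incubation.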
The nature of test [3]: qHTS assay to identify small molecule antagonists of the estrogen related receptor (ERR) signaling pathway from Tox21 library (AID 1224848). Note: nearly all actives have a fitted effect of over 50% in size. Note: potency is the fitted concentration of half-maximal effect. In outline: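 Screening used an ERR reporter line supplied by NTP, exposed for 18 h at 37 C to library compounds delivered in DMSO. Signal was luciferase luminescence developed with ONE-Glo at room temperature for 30 min.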
Test [4] in a line: qHTS assay to identify small molecule agonists of the estrogen related receptor (ERR) signaling pathway from Tox21 library (AID 1224849; calls by dose curve; note: nearly all actives have a fitted effect of over 15% in size). As to conditions: ERR reporter cell line, ONE-Glo luciferase, 18 h; at 92.4 µM (top of the series) unless noted. The essentials: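 ERR cells, 6 h pre-incubation 37 C/5% CO2; cpd in DMSO pinned; 18 h 37 C; ONE-Glo added, 30 min RT; luminescence read. Agonist mode, qHTS.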

Test [5] can be described thus: qHTS RealTime-Glo MT Cell Viability Assay in HepG2 cells - 24 hour (AID 1224867). Note: nearly all actives have a fitted effect of over 50% in size. Note: potency is the fitted concentration of half-maximal effect. In outline: (§1)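 Real-time, nonlytic viability: 600 HepG2 cells/well mixed with NanoLuc enzyme plus prosubstrate; 5 h settle, compound (DMSO) added by pintool; luminescence monitored over 40 h at 37 C.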
Test [6] can be described thus: qHTS RealTime-Glo MT Cell Viability Assay in HEK293 cells - 32 hour (AID 1224868). Note: nearly all actives have a fitted effect of over 50% in size. Note: potency is the fitted concentration of half-maximal effect. The essentials:
(§2)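 Cells + reagent dispensed (600 cells/well, HEK293) → 5 h at 37 C/5% CO2 → 23 nL compound in DMSO pinned → 40 h at 37 C → luminescence read at 0, 8, 16, 24, 32, 40 h.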

The nature of test [7]: A CellTox Green Cytotoxicity Assay to monitor cytotoxicity in HEK293 cells - 0 hour (AID 1224869). Note: nearly all actives have a fitted effect of over 50% in size. The essentials: (§3)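 Nonlytic real-time cytotoxicity: HEK293 + CellTox Green reagent plated, 5 h preincubation, pintool compound addition (23 nL in DMSO), 37 C for 40 h, fluorescence measured at successive time points.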
A short description of test [8]: qHTS RealTime-Glo MT Cell Viability Assay in HepG2 cells - 40 hour (AID 1224870). Note: nearly all actives have a fitted effect of over 50% in size. Note: potency is the fitted concentration of half-maximal effect. The essentials:
(§4)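 HepG2 cells mixed with RealTime-Glo MT reagents (NanoLuc plus cell-permeant prosubstrate) were seeded at 600 cells/well, incubated 5 h at 37 C/5% CO2, then pinned with compounds in DMSO; nonlytic luminescence tracked viability during 40 h treatment.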

A short description of test [9]: A CellTox Green Cytotoxicity Assay to monitor cytotoxicity in HEK293 cells - 40 hour (AID 1224871). Note: nearly all actives have a fitted effect of over 45% in size. Note: potency is the fitted concentration of half-maximal effect. The essentials:
as §3

Test [10] is described as follows: qHTS RealTime-Glo MT Cell Viability Assay in HEK293 cells - 16 hour (AID 1224872). The essentials: as §2
The nature of test [11]: qHTS RealTime-Glo MT Cell Viability Assay in HepG2 cells - 8 hour (AID 1224873). Note: nearly all actives have a fitted effect of over 55% in size. In outline: as §4
Test [12] can be described thus: qHTS RealTime-Glo MT Cell Viability Assay in HEK293 cells - 40 hour (AID 1224874). Note: nearly all actives have a fitted effect of over 50% in size. Note: potency is the fitted concentration of half-maximal effect. As to conditions: RealTime-Glo luminescence; max response: hits give low values. In outline: (§5)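 Cells were seeded together with NanoLuc luciferase and a prosubstrate that viable cells reduce to a luciferase substrate. After a 5 h incubation at 37 C/5% CO2, compounds were added and luminescence was measured repeatedly during 40 h of treatment.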

The nature of test [13]: A CellTox Green Cytotoxicity Assay to monitor cytotoxicity in HEK293 cells - 24 hour (AID 1224875). Note: nearly all actives have a fitted effect of over 45% in size. Note: potency is the fitted concentration of half-maximal effect. The essentials: as §3
Test [14] is described as follows: A CellTox Green Cytotoxicity Assay to monitor cytotoxicity in HepG2 cells - 16 hour (AID 1224876). Note: nearly all actives have a fitted effect of over 45% in size. Note: potency is the fitted concentration of half-maximal effect. In outline:
(§6)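 Read-out is fluorescence of a cyanine dye excluded from live cells that stains DNA of dead HepG2 cells, with signal proportional to cytotoxicity. Plates were read at 0, 8, 16, 24, 32 and 40 h after compound addition.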

Test [15] in a line: qHTS RealTime-Glo MT Cell Viability Assay in HepG2 cells - 32 hour (AID 1224877). Note: nearly all actives have a fitted effect of over 55% in size. Note: potency is the fitted concentration of half-maximal effect. In outline:
as §1

The nature of test [16]: A CellTox Green Cytotoxicity Assay to monitor cytotoxicity in HepG2 cells - 24 hour (AID 1224878). Note: nearly all actives have a fitted effect of over 45% in size. Note: potency is the fitted concentration of half-maximal effect. The essentials: as §6
Test [17] can be described thus: A CellTox Green Cytotoxicity Assay to monitor cytotoxicity in HepG2 cells - 40 hour (AID 1224879). Note: nearly all actives have a fitted effect of over 40% in size. Note: potency is the fitted concentration of half-maximal effect. The essentials:
as §6

Test [18] in a line: qHTS RealTime-Glo MT Cell Viability Assay in HEK293 cells - 0 hour (AID 1224880). The essentials:
as §5

A short description of test [19]: qHTS assay to identify small molecule agonists of H2AX (AID 1224845; active = well fitted activation curve with a large enough effect in the signal ratio in the repeat runs, not every such curve was filed as active; the % refers to the signal ratio). The essentials:
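Wild-type CHO-K1 cells plated overnight, then exposed 3 hr at 37C to compounds at 15 concentrations (0.76% DMSO). Lysed, then HTRF anti-pH2AX(S139)-cryptate/anti-H2AX-d2 detection after 24 hr at room temperature; emissions 665 and 620 nm.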

Several values for one entry are separate records, joined by “and”; a condition that tells them apart may be missing. Identical values can stand only once. Unmarked numbers belong to inactive results. Records with an inconclusive call do not appear. Activity calls are given as the source filed them. Unless noted, calls come from the whole dose curve; as a rule, active = well fitted curve in the direction sought with a large enough effect in the repeat runs; inconclusive = weak or mixed curves; inactive = no such curve, though single readings can be large; an effect the other way counts as inactive or inconclusive.
% is set by controls: 0 for no effect and ±100 for the full control effect.

With `FC(F)(F)c1ccccc1Cl`, in [1], the result was inactive. In addition, the Potency entry in test [2], in [3], in test [5], in test [6], in test [7] and in test [8] was “inactive” throughout. The Potency result in test [9], in [10], in test [11], in [13], in test [14] and in [15] was “inactive” each time. Further, the Potency entry in [16], in [17] and in test [18] was “inactive” throughout. Besides, the activity change, positive = activation in [4] was -2.05%. Besides, in [12], the max response was -1.41%.

Take `Cc1cccc(O)c1N`: the Potency result in test [2], in test [5], in [7], in [8], in [9] and in test [10] was “inactive” each time. In addition, the Potency result in [11], in [13], in [14], in test [15], in test [16] and in [17] was “inactive” each time. Also, in test [18], the Potency result is “inactive”. The activity change, positive = activation in test [4] is -14.7%.

For the compound `COc1ccc(OC(=O)N(CC(=O)O)Cc2ccc(OCCc3nc(-c4ccccc4)oc3C)cc2)cc1`, in test [2], the Potency was 27.7 µM (active). In test [4], the activity change, positive = activation is -6.74% [at 42.5 µM]. The Potency entry in test [5], in [6], in test [7], in [9], in test [10] and in test [11] was “inactive” each time. Further, the Potency entry in [13], in [14], in test [15], in test [16], in [17] and in [18] was “inactive” in each case. In addition, in test [12], the max response is -9.99%.

Consider `CC(=O)N/N=C/c1ccc([N+](=O)[O-])o1`, for which the Potency entry in test [3], in test [5], in [6], in [7], in test [8] and in test [9] was “inactive” in each case. Further, the Potency entry in test [11], in test [13], in [14], in test [16] and in test [18] was “inactive” throughout. The activity change, positive = activation in [4] is -10.2% [at 42.5 µM]. The max response in test [12] is 8%.

For the compound `CN1CCCC(CC2c3ccccc3Sc3ccccc32)C1` (configuration not stated), the activity change, positive = activation in test [4] was -39.8% [at 42.5 µM]. The Potency is 23.9 µM (active) in test [5]; 23.9 µM (active) in [6]; 26.8 µM (active) in [8]; 23.9 µM (active) in [9]; 23.9 µM (active) in test [12]; 23.9 µM (active) in test [13]. Besides, the Potency is 23.9 µM (active) in test [14], 23.9 µM (active) in [15], 21.3 µM (active) in [16] and 23.9 µM (active) in test [17]. For the same compound, the Potency result in test [7] and in [11] was “inactive” each time.

For the compound `CC(C)c1nc(CN(C)C(=O)N[C@H](C(=O)N[C@@H](Cc2ccccc2)C[C@H](O)[C@H](Cc2ccccc2)NC(=O)OCc2cncs2)C(C)C)cs1`, the call in test [1] was inactive. Besides, the Potency in [3] is 21.1 µM (active); in [6], 21.3 µM (active); in test [12], 21.3 µM (active); in [17], 21.3 µM (active). Moreover, the activity change, positive = activation in test [4] was -41.1% [at 42.5 µM]. In addition, the Potency entry in [5], in test [7], in test [8], in test [11], in [14] and in test [16] was “inactive” throughout. For the same compound, the Potency result in [18] was “inactive”.

`C[C@@H]1CC(=O)NN=C1c1ccc(NN=C(C#N)C#N)cc1`: the Potency in test [3] is 13.3 µM (active); in test [17] it was 15.1 µM (active) and 13.4 µM (active). For the same compound, the activity change, positive = activation in test [4] was -30.7% [at 42.5 µM] and -38.2% [at 42.5 µM]. Also, the Potency entry in [7], in [9], in test [11], in test [13] and in [16] was “inactive” throughout.

In the case of `COc1ccccc1N1CCN(CC(O)COc2cccc3ccccc23)CC1` (configuration not stated), the Potency entry in test [19], in test [7], in test [9], in test [11], in [13] and in [18] was “inactive” each time. In addition, the Potency was 49.2 µM (active) in test [2], 26.8 µM (active) in test [6] and 30.1 µM (active) in test [17].

As to `CCOC(=O)c1ccc(O)c(O)c1`, in test [1], the call was inactive. Further, the Potency result in [2], in [5], in test [6], in test [7], in [9] and in [10] was “inactive” each time. The Potency result in test [11], in test [13], in test [16], in [17] and in [18] was “inactive” each time. Besides, the max response in test [12] was -21.6%.

As to `c1csc(SSc2cccs2)c1`, the compound was called inactive in [1]. Also, the Potency result in test [2], in test [7], in test [13] and in test [18] was “inactive” in each case. Also, the Potency in [3] was 61.1 µM (active); in test [17], 54.9 µM (active). Further, in test [4], the activity change, positive = activation is -56.7%.

Consider `CC1(C)[C@@H](OC(=O)CCC(=O)O)CC[C@]2(C)[C@H]3C(=O)C=C4[C@@H]5C[C@@](C)(C(=O)O)CC[C@]5(C)CC[C@@]4(C)[C@]3(C)CC[C@@H]12`, for which the Potency entry in test [19], in [3], in test [5], in [7], in test [8] and in test [9] was “inactive” throughout. The Potency result in [10], in [11], in test [13], in test [14], in test [15] and in test [16] was “inactive” each time. For the same compound, the Potency result in test [17] and in [18] was “inactive” each time. The activity change, positive = activation in [4] was 1.84% [at 42.5 µM]. Besides, the max response in test [12] was 10.8%.

For the compound `Nc1nc2ccc([N+](=O)[O-])cc2s1`, the Potency result in test [2], in test [7], in test [8], in test [9], in [10] and in test [11] was “inactive” in each case. In addition, the Potency entry in [13], in test [15] and in test [18] was “inactive” in each case. Further, the Potency is 49 µM (active) in test [14], 43.6 µM (active) in [16] and 43.6 µM (active) in test [17].

As for `CC(=O)Nc1cc(S(=O)(=O)O)cc2cc(S(=O)(=O)O)c(N=Nc3ccccc3)c(O)c12`, in [1], the compound was called inactive. The Potency in [2] is 50.5 µM (active). In addition, the activity change, positive = activation in [4] was -5.56%. Also, the Potency entry in [5], in [6], in test [7], in [9], in test [10] and in [11] was “inactive” each time. The Potency result in test [13], in [14], in [15], in test [16], in test [17] and in [18] was “inactive” throughout. Besides, in test [12], the max response was -17.9%.

On to `CCOc1cccc(-n2cc(C(=O)N3CCN(c4cc(C(=O)O)c5ccccc5c4)CC3)nc2-c2ccc(C)cc2)c1`, for which, in [4], the activity change, positive = activation was -37.7%. The Potency result in [5], in [6], in [7], in test [8], in test [9] and in test [10] was “inactive” each time. Besides, the Potency result in test [11], in [13], in test [14], in test [15], in [16] and in test [17] was “inactive” in each case. Moreover, in [12], the max response was 7.68%.
